# Laboratory results: ChEMBL document CHEMBL2218924, “A broad activity screen in support of a chemogenomic map for kinase signalling research and drug discovery” (Biochem J, 2013)
# Experiments:
# [1] = molecular target: T1, Ephrin type-B receptor 1 (Homo sapiens) (UniProt P54762); conditions: at 10 µM
# T1 sequence (whole entry): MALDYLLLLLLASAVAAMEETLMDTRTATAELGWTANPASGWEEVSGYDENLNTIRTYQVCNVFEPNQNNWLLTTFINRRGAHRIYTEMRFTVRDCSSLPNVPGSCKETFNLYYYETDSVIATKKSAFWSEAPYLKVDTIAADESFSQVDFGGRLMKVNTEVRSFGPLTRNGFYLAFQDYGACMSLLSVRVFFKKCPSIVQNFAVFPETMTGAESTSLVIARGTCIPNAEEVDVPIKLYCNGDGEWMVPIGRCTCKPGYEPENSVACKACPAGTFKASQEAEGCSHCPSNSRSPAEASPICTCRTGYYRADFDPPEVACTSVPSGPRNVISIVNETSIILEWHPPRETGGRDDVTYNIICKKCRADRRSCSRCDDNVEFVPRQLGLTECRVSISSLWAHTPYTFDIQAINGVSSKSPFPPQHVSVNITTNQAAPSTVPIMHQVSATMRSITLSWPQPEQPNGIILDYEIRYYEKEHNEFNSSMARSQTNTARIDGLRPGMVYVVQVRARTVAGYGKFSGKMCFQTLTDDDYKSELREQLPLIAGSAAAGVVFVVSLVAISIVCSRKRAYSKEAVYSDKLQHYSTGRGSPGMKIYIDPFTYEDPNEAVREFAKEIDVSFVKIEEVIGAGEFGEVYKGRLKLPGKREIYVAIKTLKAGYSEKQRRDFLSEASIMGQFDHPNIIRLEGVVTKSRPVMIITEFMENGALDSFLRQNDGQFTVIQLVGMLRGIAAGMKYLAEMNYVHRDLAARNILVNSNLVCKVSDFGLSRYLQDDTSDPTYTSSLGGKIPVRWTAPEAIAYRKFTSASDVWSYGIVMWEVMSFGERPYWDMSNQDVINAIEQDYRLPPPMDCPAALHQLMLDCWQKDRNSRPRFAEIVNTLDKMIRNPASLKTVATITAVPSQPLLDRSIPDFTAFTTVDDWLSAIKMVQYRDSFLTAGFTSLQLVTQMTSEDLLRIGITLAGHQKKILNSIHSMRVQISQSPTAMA
# [2] = molecular target: T2, Ephrin type-B receptor 2 (Homo sapiens) (UniProt P29323); conditions: at 1 µM
# T2 sequence (whole entry): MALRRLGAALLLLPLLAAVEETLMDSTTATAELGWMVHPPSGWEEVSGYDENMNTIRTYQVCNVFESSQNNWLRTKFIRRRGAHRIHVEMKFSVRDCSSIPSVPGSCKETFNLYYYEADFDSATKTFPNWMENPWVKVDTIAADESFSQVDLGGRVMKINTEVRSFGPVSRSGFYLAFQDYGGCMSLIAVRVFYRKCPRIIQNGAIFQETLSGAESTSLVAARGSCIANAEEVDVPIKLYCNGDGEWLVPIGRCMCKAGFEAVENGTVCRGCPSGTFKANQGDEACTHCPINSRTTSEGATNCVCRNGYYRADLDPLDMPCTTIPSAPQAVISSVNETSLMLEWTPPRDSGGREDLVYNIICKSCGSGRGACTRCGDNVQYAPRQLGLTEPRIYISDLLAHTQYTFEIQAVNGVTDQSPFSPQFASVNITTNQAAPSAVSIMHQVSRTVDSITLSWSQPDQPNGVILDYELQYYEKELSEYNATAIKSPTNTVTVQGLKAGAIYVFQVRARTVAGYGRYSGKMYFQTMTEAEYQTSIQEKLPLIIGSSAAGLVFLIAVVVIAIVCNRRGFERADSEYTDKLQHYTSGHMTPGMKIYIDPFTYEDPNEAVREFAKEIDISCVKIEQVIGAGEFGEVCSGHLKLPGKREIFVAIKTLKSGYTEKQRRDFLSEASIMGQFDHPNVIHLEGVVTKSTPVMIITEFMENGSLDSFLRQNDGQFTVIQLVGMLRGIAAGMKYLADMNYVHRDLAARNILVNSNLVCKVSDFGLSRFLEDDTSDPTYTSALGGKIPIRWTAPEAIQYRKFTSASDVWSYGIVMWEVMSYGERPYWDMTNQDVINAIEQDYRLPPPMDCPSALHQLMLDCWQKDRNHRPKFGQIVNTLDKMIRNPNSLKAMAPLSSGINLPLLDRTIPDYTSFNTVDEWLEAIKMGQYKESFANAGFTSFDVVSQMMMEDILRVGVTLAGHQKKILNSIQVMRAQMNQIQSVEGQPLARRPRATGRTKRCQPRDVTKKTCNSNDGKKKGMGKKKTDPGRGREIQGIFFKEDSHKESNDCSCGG
# [3] = molecular target: T2, Ephrin type-B receptor 2 (Homo sapiens); conditions: at 10 µM
# [4] = molecular target: T3, Ephrin type-B receptor 3 (Homo sapiens) (UniProt P54753); conditions: at 1 µM
# T3 sequence (whole entry): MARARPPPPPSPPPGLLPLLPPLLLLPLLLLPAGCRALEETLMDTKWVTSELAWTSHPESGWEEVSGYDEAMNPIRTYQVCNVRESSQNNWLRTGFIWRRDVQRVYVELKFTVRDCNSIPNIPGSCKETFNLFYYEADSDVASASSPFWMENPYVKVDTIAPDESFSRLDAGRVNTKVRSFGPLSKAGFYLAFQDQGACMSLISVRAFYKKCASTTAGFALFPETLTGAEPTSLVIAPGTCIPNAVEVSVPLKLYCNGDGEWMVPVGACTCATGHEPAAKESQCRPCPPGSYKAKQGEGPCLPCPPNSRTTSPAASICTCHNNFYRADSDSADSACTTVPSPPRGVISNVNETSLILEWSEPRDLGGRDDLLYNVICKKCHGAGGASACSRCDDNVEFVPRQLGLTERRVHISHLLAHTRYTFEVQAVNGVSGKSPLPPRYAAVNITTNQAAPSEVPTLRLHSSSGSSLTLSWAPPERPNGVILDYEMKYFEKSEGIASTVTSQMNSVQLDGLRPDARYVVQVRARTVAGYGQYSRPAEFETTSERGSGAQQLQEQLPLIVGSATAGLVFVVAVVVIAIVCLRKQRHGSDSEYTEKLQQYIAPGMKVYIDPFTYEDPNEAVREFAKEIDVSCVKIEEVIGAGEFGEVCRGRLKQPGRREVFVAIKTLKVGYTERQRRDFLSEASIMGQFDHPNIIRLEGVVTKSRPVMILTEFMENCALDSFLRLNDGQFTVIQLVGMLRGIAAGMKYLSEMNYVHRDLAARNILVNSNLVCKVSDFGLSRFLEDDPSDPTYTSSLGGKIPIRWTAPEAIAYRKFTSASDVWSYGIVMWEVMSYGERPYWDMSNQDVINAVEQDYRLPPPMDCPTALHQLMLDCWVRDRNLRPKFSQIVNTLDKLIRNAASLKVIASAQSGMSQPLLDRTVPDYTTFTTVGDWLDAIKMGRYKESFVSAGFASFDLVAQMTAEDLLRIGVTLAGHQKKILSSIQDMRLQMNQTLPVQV
# [5] = molecular target: T3, Ephrin type-B receptor 3 (Homo sapiens); conditions: at 10 µM
# [6] = molecular target: T4, Ephrin type-B receptor 4 (Homo sapiens) (UniProt P54760); conditions: at 1 µM
# T4 sequence (whole entry): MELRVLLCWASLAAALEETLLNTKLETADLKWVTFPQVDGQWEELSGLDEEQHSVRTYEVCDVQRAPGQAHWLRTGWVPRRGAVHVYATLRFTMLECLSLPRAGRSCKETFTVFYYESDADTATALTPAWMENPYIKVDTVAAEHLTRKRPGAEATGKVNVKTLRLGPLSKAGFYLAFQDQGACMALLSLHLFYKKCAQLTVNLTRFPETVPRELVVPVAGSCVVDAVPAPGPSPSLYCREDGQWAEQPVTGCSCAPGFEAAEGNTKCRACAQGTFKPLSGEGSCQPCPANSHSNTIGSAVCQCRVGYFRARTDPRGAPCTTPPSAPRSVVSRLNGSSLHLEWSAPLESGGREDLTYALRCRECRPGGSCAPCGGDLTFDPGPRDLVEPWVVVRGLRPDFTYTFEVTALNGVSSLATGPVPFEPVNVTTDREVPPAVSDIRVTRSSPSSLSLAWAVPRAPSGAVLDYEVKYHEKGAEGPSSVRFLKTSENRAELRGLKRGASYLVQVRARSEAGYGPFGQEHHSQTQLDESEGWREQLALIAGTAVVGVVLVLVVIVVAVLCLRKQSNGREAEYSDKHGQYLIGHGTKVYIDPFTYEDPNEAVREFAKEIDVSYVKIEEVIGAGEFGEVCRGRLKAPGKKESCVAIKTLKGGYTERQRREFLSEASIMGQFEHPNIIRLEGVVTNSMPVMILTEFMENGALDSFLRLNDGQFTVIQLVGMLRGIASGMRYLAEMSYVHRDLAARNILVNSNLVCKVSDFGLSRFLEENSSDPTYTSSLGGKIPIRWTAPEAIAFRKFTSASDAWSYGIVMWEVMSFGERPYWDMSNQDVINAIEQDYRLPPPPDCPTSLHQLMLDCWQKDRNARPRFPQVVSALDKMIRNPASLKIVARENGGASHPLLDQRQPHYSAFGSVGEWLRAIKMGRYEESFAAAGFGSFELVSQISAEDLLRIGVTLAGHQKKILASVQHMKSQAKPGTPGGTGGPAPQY
# [7] = molecular target: T4, Ephrin type-B receptor 4 (Homo sapiens); conditions: at 10 µM
# [8] = molecular target: Receptor tyrosine-protein kinase erbB-4 (Homo sapiens) (UniProt Q15303); conditions: at 1 µM
# Sequence of Receptor tyrosine-protein kinase erbB-4 (Homo sapiens) (Q15303 whole entry): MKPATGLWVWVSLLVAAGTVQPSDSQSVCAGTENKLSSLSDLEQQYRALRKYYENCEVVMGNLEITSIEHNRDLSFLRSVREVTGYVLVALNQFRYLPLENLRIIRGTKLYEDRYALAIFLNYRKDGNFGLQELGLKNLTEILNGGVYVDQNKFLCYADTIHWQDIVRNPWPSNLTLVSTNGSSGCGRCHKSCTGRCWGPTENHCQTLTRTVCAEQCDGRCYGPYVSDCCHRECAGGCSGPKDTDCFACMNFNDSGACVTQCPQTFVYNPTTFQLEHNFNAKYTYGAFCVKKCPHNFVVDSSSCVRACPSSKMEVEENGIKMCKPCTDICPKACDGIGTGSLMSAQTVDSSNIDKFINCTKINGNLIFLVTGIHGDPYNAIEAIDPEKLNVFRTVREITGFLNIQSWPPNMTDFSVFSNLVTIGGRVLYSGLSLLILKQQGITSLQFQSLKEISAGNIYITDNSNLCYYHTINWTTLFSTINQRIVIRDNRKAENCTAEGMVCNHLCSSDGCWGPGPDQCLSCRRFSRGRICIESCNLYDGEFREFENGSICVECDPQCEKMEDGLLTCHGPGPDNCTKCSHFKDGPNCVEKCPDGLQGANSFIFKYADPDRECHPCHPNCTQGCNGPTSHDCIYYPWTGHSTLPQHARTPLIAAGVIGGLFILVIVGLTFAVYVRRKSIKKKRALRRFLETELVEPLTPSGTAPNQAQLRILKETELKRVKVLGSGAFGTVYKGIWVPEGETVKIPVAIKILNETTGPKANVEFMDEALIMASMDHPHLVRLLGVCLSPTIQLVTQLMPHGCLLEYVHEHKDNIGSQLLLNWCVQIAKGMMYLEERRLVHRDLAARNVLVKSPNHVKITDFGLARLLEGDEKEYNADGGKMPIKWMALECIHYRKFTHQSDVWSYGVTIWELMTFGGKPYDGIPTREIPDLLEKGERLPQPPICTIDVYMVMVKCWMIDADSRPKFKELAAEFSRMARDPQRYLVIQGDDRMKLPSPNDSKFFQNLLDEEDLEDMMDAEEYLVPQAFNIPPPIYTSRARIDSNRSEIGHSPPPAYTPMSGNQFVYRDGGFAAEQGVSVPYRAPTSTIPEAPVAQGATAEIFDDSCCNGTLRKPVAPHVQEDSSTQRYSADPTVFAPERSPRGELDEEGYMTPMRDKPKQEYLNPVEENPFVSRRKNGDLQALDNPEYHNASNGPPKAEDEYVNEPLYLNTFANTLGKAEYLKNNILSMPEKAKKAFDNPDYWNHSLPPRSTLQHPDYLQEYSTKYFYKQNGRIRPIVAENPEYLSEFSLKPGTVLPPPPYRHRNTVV
# [9] = molecular target: Receptor tyrosine-protein kinase erbB-4 (Homo sapiens) (UniProt Q15303); conditions: at 10 µM
# [10] = molecular target: Focal adhesion kinase 1 (Homo sapiens) (UniProt Q05397); conditions: at 1 µM
# Sequence of Focal adhesion kinase 1 (Homo sapiens) (Q05397 2-1052 limits assumed): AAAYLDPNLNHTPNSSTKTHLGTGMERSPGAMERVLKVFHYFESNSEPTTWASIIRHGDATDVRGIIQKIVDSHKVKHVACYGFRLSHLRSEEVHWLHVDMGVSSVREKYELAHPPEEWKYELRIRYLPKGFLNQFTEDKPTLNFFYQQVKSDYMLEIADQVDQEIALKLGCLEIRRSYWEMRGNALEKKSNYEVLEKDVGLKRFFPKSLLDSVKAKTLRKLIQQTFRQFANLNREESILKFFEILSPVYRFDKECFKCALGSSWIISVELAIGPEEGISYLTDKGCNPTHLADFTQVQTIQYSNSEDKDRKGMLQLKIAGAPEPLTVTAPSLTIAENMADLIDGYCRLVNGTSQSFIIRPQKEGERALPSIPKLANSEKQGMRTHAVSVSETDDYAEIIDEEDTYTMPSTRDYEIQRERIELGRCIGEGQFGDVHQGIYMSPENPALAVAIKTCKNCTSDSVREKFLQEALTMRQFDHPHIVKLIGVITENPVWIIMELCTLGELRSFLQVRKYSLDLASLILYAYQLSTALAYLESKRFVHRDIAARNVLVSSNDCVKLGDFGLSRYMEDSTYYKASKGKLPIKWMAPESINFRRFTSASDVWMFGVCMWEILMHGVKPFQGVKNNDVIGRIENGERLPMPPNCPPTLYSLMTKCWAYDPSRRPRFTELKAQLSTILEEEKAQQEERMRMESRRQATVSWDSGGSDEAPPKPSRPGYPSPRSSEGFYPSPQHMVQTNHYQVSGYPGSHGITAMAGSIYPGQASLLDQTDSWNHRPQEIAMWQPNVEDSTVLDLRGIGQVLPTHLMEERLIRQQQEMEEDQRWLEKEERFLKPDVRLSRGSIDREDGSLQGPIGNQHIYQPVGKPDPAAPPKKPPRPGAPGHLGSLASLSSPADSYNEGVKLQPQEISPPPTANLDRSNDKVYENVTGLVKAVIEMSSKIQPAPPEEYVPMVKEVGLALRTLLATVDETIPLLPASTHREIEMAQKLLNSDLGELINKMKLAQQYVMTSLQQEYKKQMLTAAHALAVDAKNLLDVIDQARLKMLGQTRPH
compound,measurement,setting,value
CN(C)c1ccc(/C=C2\C(=O)Nc3ccccc32)cc1,residual activity,[1],80%
same,residual activity,[2],112%
same,residual activity,[3],130%
same,residual activity,[4],108% (inactive)
same,residual activity,[5],123%
same,residual activity,[6],97%
same,residual activity,[7],121%
same,residual activity,[8],115%
same,residual activity,[9],82%
same,residual activity,[10],82%
